What all share (details): mRNA level, 48 h; actives raise or lower the signal
Read-out in assay [1]: Cyclin D1 (CCND1), CCND1 (gene 595)
Put plainly: LTEA_HepaRG_CCND1: Life Technologies and Expression Analysis (LTEA) Assay for Cyclin D1 (CCND1) using HepaRG (AID 2283451).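 On AC50: differentiated human HepaRG liver cells in serum-free induction medium; TaqMan qRT-PCR transcript level normalised to ACTB GAPDH and POLR2A housekeeping genes.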 The method in brief:
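qRT-PCR (Fluidigm 96.96 array) read-out of transcript level, housekeeping-normalized (ACTB/GAPDH/POLR2A). HepaRG cells, 48 h chemical exposure, 8-point half-log series from 100 uM, 0.5% DMSO vehicle; gain or loss relative to DMSO baseline.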

Read-out in assay [2]: catalase (CAT), CAT (gene 847)
Put plainly: LTEA_HepaRG_CAT: Life Technologies and Expression Analysis (LTEA) Assay for catalase (CAT) using HepaRG (AID 2283452). The method in brief:
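Differentiated HepaRG cells in serum-free induction medium were dosed 48 h in duplicate, eight half-log concentrations from 100 uM in 0.5% DMSO. Transcript measured by TaqMan qRT-PCR, normalised to ACTB/GAPDH/POLR2A, fitted bidirectionally against DMSO.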

Read-out in assay [3]: flavin-containing dimethylaniline monooxygenases 3 (FMO3), FMO3 (gene 2328)
As to the kind of experiment: LTEA_HepaRG_FMO3: Life Technologies and Expression Analysis (LTEA) Assay for flavin-containing dimethylaniline monooxygenases 3 (FMO3) using HepaRG (AID 2283453).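 On AC50: differentiated human HepaRG liver cells in serum-free induction medium.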 The method in brief:
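FMO3 transcript quantified by TaqMan qRT-PCR against three housekeeping genes after 48 h chemical exposure of HepaRG cells. Eight-point half-log series, top 100 uM, 0.5% DMSO vehicle; phenobarbital 1mM induction control; up- or down-regulation fitted.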

Read-out in assay [4]: Cytochrome P450 (CYP1A1), CYP1A1 (gene 1543)
As to the kind of experiment: LTEA_HepaRG_CYP1A1: Life Technologies and Expression Analysis (LTEA) Assay for Cytochrome P450 (CYP1A1) using HepaRG (AID 2283454). The method in brief:
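qRT-PCR read-out: CYP1A1 transcript normalized to three housekeeping genes, fitted bidirectionally against 0.5% DMSO vehicle baseline. Human HepaRG cells, 48 h chemical exposure, 8-point half-log series topping at 100 uM.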

Read-out in assay [5]: CFLAR gene, CFLAR (gene 8837)
As to the kind of experiment: LTEA_HepaRG_CFLAR: Life Technologies and Expression Analysis (LTEA) Assay for CFLAR gene using HepaRG (AID 2283455). The method in brief: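 Gain- or loss-of-signal changes in CFLAR transcript were fitted bidirectionally relative to 0.5% DMSO. Cells (HepaRG, duplicate wells) were dosed for 48 h across eight half-log concentrations topping at 100 uM; quantitation by TaqMan qRT-PCR.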

Read-out in assay [6]: Forkhead box O1 (FOXO1), FOXO1 (gene 2308)
Put plainly: LTEA_HepaRG_FOXO1: Life Technologies and Expression Analysis (LTEA) Assay for Forkhead box O1 (FOXO1) using HepaRG (AID 2283456). The method in brief:
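Using one lot of HepaRG hepatic cells kept in 0.5% DMSO, the team applied test chemicals in duplicate, half-log dilutions from 100 uM, for 48 h. Expression, normalised to ACTB/GAPDH/POLR2A, was compared with vehicle in either direction.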

Read-out in assay [7]: Forkhead box O3 (FOXO3), FOXO3 (gene 2309)
As to the kind of experiment: LTEA_HepaRG_FOXO3: Life Technologies and Expression Analysis (LTEA) Assay for Forkhead box O3 (FOXO3) using HepaRG (AID 2283459). The method in brief:
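Gene-expression endpoint: FOXO3 transcript level by qRT-PCR in HepaRG cultures treated 48 h with chemicals up to 100 uM (half-log, 0.5% DMSO vehicle).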

Read-out in assay [8]: ABC Transporter (ABCB11), ABCB11 (gene 8647)
As to the kind of experiment: LTEA_HepaRG_ABCB11: Life Technologies and Expression Analysis (LTEA) Assay for ABC Transporter (ABCB11) using HepaRG (AID 2283463). The method in brief:
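Using HepaRG cultures held in 0.5% DMSO, chemicals were tested at half-log dilutions from 100 uM for 48 h. Induction or suppression of ABCB11 mRNA, normalized to ACTB, GAPDH and POLR2A, was fitted bidirectionally against vehicle.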

Read-out in assay [9]: ABC Transporter (ABCC2), ABCC2 (gene 1244)
As to the kind of experiment: LTEA_HepaRG_ABCC2: Life Technologies and Expression Analysis (LTEA) Assay for ABC Transporter (ABCC2) using HepaRG (AID 2283464). The method in brief:
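qRT-PCR (TaqMan, Fluidigm array) read-out of ABCC2 mRNA, normalized to three housekeeping genes. Differentiated HepaRG cells were treated 48 h in serum-free induction medium with 8-point half-log series from 100 uM in 0.5% DMSO; curves fitted bidirectionally relative to DMSO.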

Read-out in assay [10]: Broad substrate specificity ATP-binding cassette transporter ABCG2 (Homo sapiens) (UniProt Q9UNQ0)
As to the kind of experiment: LTEA_HepaRG_ABCG2: Life Technologies and Expression Analysis (LTEA) Assay for ABC Transporter (ABCG2) using HepaRG (AID 2283465). The method in brief: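 Gene expression of ABCG2 in HepaRG liver cells is quantified by qRT-PCR following 48 h exposure across an eight-point series topping at 100 uM. Values come from bidirectional fitting relative to DMSO vehicle.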

Read-out in assay [11]: ATP-citrate lyase (ACLY), ACLY (gene 47)
As to the kind of experiment: LTEA_HepaRG_ACLY: Life Technologies and Expression Analysis (LTEA) Assay for ATP-citrate lyase (ACLY) using HepaRG (AID 2283466). The method in brief:
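ACLY expression changes in human HepaRG liver cells are quantified by qRT-PCR after 48 h exposure to test chemicals (maximum 100 uM, half-log steps). Values are fitted in both directions relative to 0.5% DMSO vehicle.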

Read-out in assay [12]: Peroxisomal acyl-coenzyme A oxidase 1 (ACOX1) gene, ACOX1 (gene 51)
As to the kind of experiment: LTEA_HepaRG_ACOX1: Life Technologies and Expression Analysis (LTEA) Assay for Peroxisomal acyl-coenzyme A oxidase 1 (ACOX1) gene using HepaRG (AID 2283467). The method in brief:
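Human HepaRG hepatic cultures, 48 h treatment with test chemicals up to 100 uM. ACOX1 expression read by qRT-PCR relative to 0.5% DMSO vehicle.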

Read-out in assay [13]: Alkaline Phosphatase, Placental (ALPP) gene, ALPP (gene 250)
As to the kind of experiment: LTEA_HepaRG_ALPP: Life Technologies and Expression Analysis (LTEA) Assay for Alkaline Phosphatase, Placental (ALPP) gene using HepaRG (AID 2283468).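 On AC50: differentiated human HepaRG liver cells in serum-free induction medium.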 The method in brief: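 qRT-PCR readout of ALPP mRNA (Fluidigm TaqMan), normalized to ACTB/GAPDH/POLR2A, after 48 h chemical exposure of HepaRG cells; 8-point half-log series, top 100 uM, 0.5% DMSO vehicle. Bidirectional curve fit versus DMSO baseline.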

Read-out in assay [14]: Bcl-2 (BAD) gene, BAD (gene 572)
As to the kind of experiment: LTEA_HepaRG_BAD: Life Technologies and Expression Analysis (LTEA) Assay for Bcl-2 (BAD) gene using HepaRG (AID 2283469). The method in brief: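 Activity values reflect up- or down-regulation of BAD mRNA in human HepaRG hepatic cells treated 48 h in serum-free medium, with eight-point half-log dosing capped at 100 uM and 0.5% DMSO vehicle.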

Read-out in assay [15]: Bcl-2 (BAX) gene, BAX (gene 581)
Put plainly: LTEA_HepaRG_BAX: Life Technologies and Expression Analysis (LTEA) Assay for Bcl-2 (BAX) gene using HepaRG (AID 2283470). The method in brief: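 Gene expression measured by Fluidigm qRT-PCR with three housekeeping genes for normalisation. HepaRG cells, plated 48 h beforehand, treated 48 h at up to 100 uM (8-point, half-log) in 0.5% DMSO. Bidirectional fitting versus DMSO.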

Read-out in assay [16]: growth arrest and DNA damage 45 (GADD45B), GADD45B (gene 4616)
Put plainly: LTEA_HepaRG_GADD45B: Life Technologies and Expression Analysis (LTEA) Assay for growth arrest and DNA damage 45 (GADD45B) using HepaRG (AID 2283461). The method in brief: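 qRT-PCR read-out (Fluidigm TaqMan, housekeeping-normalized) of mRNA change in human HepaRG cells after 48 h chemical exposure; 8-point curve, top 100 uM, half-log steps, 0.5% DMSO vehicle; gain or loss fitted relative to DMSO baseline.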

Read-out in assay [17]: ABC Transporter (ABCB1), ABCB1 (gene 5243)
As to the kind of experiment: LTEA_HepaRG_ABCB1: Life Technologies and Expression Analysis (LTEA) Assay for ABC Transporter (ABCB1) using HepaRG (AID 2283460). The method in brief: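 Human liver HepaRG line treated 48 h with up to 100 uM compound (eight half-log points, 0.5% DMSO); ABCB1 mRNA change fitted bidirectionally against DMSO controls.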

Read-out in assay [18]: ABC Transporter (ABCC3), ABCC3 (gene 8714)
As to the kind of experiment: LTEA_HepaRG_ABCC3: Life Technologies and Expression Analysis (LTEA) Assay for ABC Transporter (ABCC3) using HepaRG (AID 2283462). The method in brief: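 qRT-PCR read-out of ABCC3 transcript, normalized to three housekeeping genes (ACTB, GAPDH, POLR2A), after 48 h chemical exposure of human HepaRG cells. Eight half-log concentrations, highest 100 uM, in 0.5% DMSO; gain or loss fitted relative to DMSO baseline.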

Activity calls are given as the source filed them. How the source made its calls: active means hit-call score of the fitted dose curve at least 0.9, where 1 is the maximum; inactive means score below 0.9.

Sequence of Broad substrate specificity ATP-binding cassette transporter ABCG2 (Homo sapiens) (Q9UNQ0 whole entry, looked up): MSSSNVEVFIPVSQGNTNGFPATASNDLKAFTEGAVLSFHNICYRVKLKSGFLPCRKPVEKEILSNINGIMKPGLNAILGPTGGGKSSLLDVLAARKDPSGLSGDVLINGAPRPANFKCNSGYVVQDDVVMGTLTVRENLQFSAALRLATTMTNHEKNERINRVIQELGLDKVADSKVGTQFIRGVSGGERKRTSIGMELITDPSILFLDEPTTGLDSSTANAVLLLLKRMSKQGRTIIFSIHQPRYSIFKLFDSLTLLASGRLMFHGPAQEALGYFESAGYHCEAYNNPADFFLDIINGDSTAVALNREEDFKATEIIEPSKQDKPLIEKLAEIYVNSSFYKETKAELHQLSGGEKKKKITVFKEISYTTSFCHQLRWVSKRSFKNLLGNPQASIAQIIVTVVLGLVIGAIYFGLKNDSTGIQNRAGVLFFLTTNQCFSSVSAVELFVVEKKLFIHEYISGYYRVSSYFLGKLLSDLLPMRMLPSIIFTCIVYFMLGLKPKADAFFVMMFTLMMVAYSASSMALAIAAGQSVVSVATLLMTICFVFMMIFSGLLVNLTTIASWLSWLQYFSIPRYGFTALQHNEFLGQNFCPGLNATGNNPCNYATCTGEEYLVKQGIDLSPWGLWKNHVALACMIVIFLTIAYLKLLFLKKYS

Regarding `CCC12COCN1COC2`, the outcome in assay [1], in assay [2], in assay [3], in assay [5], in assay [6] and in assay [7] was inactive. Further, the call in assay [8], in [9], in [10], in assay [11], in assay [12] and in [13] was inactive. Further, the outcome in [14] and in [15] was inactive. Further, in assay [4], the AC50 was 50 µM (active).

In the case of `CN(C)c1ccc(C(=O)c2ccc(N(C)C)cc2)cc1`, the compound was classed as inactive in assay [1], in assay [2], in assay [5], in assay [6], in [7] and in assay [16]. Moreover, the result in assay [8], in assay [9], in assay [10], in assay [11], in [12] and in assay [14] was inactive. In addition, in assay [15], the outcome was inactive. Further, the AC50 in [3] was 50 µM (active); in assay [4], 14.6 µM (active); in [13] it was 3.13 µM (active).

As for `CCCCOC(=O)c1ccccc1C(=O)OCc1ccccc1`, the result in [1], in assay [2], in assay [3], in [5], in [6] and in assay [7] was inactive. Besides, the compound was called inactive in [17], in [8], in [9], in [10], in [11] and in assay [12]. For the same compound, the compound was classed as inactive in assay [13], in [14] and in [15]. In addition, in assay [4], the half-maximal activity concentration (AC50) is 15.1 µM (active).

For the compound `ClC1=C(Cl)C2(Cl)C3C(Cl)C=CC3C1(Cl)C2(Cl)Cl` (centres undefined), the AC50 is 18.4 µM (active) in assay [1]; 18.3 µM (active) in assay [4]; 41.6 µM (active) in assay [8]; 11.4 µM (active) in [9]; 8.6 µM (active) in assay [10]. Further, the outcome in [2], in [3], in assay [5], in assay [6], in [7] and in [11] was inactive. Also, the compound was classed as inactive in [12], in assay [13], in assay [14] and in assay [15].

In the case of `CCOC(=O)[C@]1(c2ccccc2)Oc2ccccc2[C@@H]1N`, the AC50 was 77.5 µM (active) in [1]; 88.2 µM (active) in [2]; 78.6 µM (active) in assay [3]; 13 µM (active) in assay [4]; 83.3 µM (active) in assay [6]; 78.7 µM (active) in assay [8]. Moreover, the AC50 in [9] is 82.2 µM (active); in assay [10] it was 50 µM (active); in assay [12], 87.5 µM (active); in assay [13] it was 50 µM (active); in assay [15], 75.7 µM (active). The call in assay [5], in [7], in assay [11] and in [14] was inactive.

Regarding `CCCCCCCCn1sccc1=O`, the concentration at half-maximal activity (AC50) in assay [1] is 83.7 µM (active); in [2], 85.6 µM (active); in [3] it was 88.9 µM (active); in assay [4] it was 32.8 µM (active); in assay [5], 78.9 µM (active); in assay [18] it was 73.8 µM (active). Moreover, the values for the AC50 in assay [8] and in assay [12] were 72.1 µM (active) and 83.8 µM (active), respectively. Moreover, the compound was called inactive in assay [6], in [7], in assay [16], in [9], in assay [10] and in [11]. In addition, the compound was called inactive in assay [13], in assay [14] and in [15].

As a reminder, the AC50 is the midpoint of the concentration-response curve, whichever way the signal moves.

The values above are taken from PubChem BioAssay (EPA / NIEHS).
